Experimental data: ChEMBL document CHEMBL4513216, “Probing the Open Global Health Chemical Diversity Library for Multistage-Active Starting Points for Next-Generation Antimalarials” (ACS Infect Dis, 2020)
In all, about 65,000 compounds went through this assay and about 2,100 (3.2%) showed an effect of 50% or more. The median lay at about -52%. This excerpt belongs to a sample that is enriched for strong results.

What follows are molecules tested on Plasmodium falciparum (assay: Screen against P. falciparum Asexual Blood Stage (ABS), at 5uM). Conditions: tested at 5 uM.
Type: functional, Dd2

Row | SMILES | INHIBITION
1 | CCN(Cc1ccncc1)c1cc(C2CCCNC2)nc(C)n1 (centres undefined) | -121%
2 | COc1cc(-c2cccc3c2OC(CN)C3)cc(OC)c1OC (centres undefined) | 46.9%
3 | O=S(=O)(c1cccs1)N1CCCC2(COCCN(c3cccnc3)C2)C1 (centres undefined) | -39.7%
4 | Cc1nc2ccccn2c1CC(=O)N[C@@H]1CC[C@@H](N2CCOCC2)[C@@H]1O | -72.5%
5 | CN(C)C(=O)C1CCC2(CCN(Cc3ccc4ccccc4n3)CC2)O1 (centres undefined) | -19%
6 | c1ccc(Oc2cc(CNCC3CNc4ccnn4C3)ccn2)cc1 (centres undefined) | 53.3%
7 | Cc1ccc(C(=O)Nc2ccc(S(=O)(=O)/N=C3\CCCN3C)cc2)s1 | -13.1%
8 | COc1cn(-c2ccccc2)nc1C(=O)NCCN1CCCC(C)C1 (centres undefined) | -57.1%
9 | COc1ccc(CNCc2ccnc(N3CCCCC3)c2)cc1OC | -9.72%
10 | Cc1ccc2nc(C3CCCN3Cc3cccc(CCN)c3)[nH]c2c1 (centres undefined) | 41.2%
11 | COc1ccc(-c2cnc(N)nc2C2CCCNC2)cc1 (centres undefined) | -91.8%
12 | O=C(c1cccnc1SCc1ccccc1)N1CCOCC1 | -36.4%
13 | CN1CC[C@]2(CN(CC3CCOC3)C[C@H]2c2ccccc2)C1=O (some centres undefined) | -65.9%
14 | O=C1CC(CNc2cncc(Br)c2)c2ccccc2N1 (centres undefined) | 12.2%
15 | CN(C(=O)CN1CCCC1Cc1ccccc1)c1ccccc1 (centres undefined) | 22.7%
16 | Cc1nc(C2(O)CCCNCC2)sc1CCOc1ccccc1Cl (centres undefined) | 54.5%
17 | CC(C)c1nc(CN(C)C(=O)c2cn3ccsc3n2)cs1 | -43.1%
18 | Cn1cc(CNC(=O)C2CCCN(Cc3cccc(F)c3)C2)cn1 (centres undefined) | -59.1%
19 | CC(C)Oc1ncnc2c1CCN(Cc1cccs1)CC2 | -52.8%
20 | O=C(O)Cn1nc(C2CC2)c2c(-c3ccc(F)cc3)ccnc21 | -143%
21 | CCS(=O)(=O)N1CCc2cc(C(=O)NC)c(NCC3CC3)nc2CC1 | -28%
22 | CCCNC(=O)c1cc(-c2cnc(N3CCCC3)nc2)cn1C | -151%
23 | CN(C)Cc1cc(C2CCCN(S(=O)(=O)c3cccc(Cl)c3)C2)nn1C (centres undefined) | 56.5%
24 | NCCn1nc(C2CCN(C(=O)Cc3ccccc3)C2)c2nccnc21 (centres undefined) | -28.7%
25 | COc1cccc(Cn2c(C3CCNCC3)cc3cccnc32)c1 | 66.1%
26 | Cc1ccccc1CN1CCC2(COCc3cnc(N(C)C)nc32)C1 (centres undefined) | 54%
27 | O=C(COCCOc1ccccc1)Nc1ccnn1CC1CCOC1 (centres undefined) | -132%
28 | CCn1ccnc1CN1CCCN(C(=O)c2ccnc(C)n2)CC1 | -61.7%
29 | CC(CNC(=O)c1cccnc1)Oc1ccc(F)cc1 (centres undefined) | -61.4%
